This is a sample that favours compounds with a hit; in the whole collection about 19% have one here.
HT1080-NT tox: kills 2HG-producing HT-1080-NT fibrosarcoma cells. HT-1080-NT fibrosarcoma viability, CellTiter-Glo ATP luminescence, 48 h. Potency, µM (doses to about 46.1 µM), most hits filed as cytotoxic. 1.6% of 360,000 active. AID 686970;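 note: NT is the 2HG producing partner of a matched IDH1 knockdown line; nearly all actives have a fitted effect of over 55% in size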
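HT-1080-NT fibrosarcoma cells (2HG-overproducing), 750 cells/well in RPMI with 5% FBS, dosed after 2 h and incubated 48 h at 37C. CellTiter-Glo luminescence normalized to DMSO and no-cell wells; concentration-response curves fitted and classed.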
KB-V1 MDR tox: KB-V1 MDR subline cytotoxicity | KB-V1 MDR cells viability, CellTiter-Glo, 72 h | Potency, µM (top dose mostly 46.1 µM), hits mostly cytotoxic | 3.4% of 400,000 active; note: nearly all actives have a fitted effect of over 60% in size
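Potencies derive from concentration-effect curves fitted to normalized luminescence (CellTiter-Glo) of KB-V1 cells treated for 72 h at 37 degrees C in phenol-red-free DMEM containing 10% FBS.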
DT40 TDP1 no CPT: qHTS for Inhibitors of human tyrosyl-DNA phosphodiesterase 1 (TDP1): qHTS in cells in absence of CPT | Potency, µM (titrated, usually from 46.2 µM), usual class: inhibitors | 15% of 420,000 active | DT40 Tdp1-/- hTDP1 cells, no CPT, ATP luminescence, 48 h; note: nearly all actives have a fitted effect of over 55% in size
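DT40 Tdp1-/-;hTDP1 cells, no CPT (DMSO vehicle only), 400 cells/well; compounds pin-transferred; ≥48 hr, 37 °C; CellTiter-Glo 30 min RT dark, luminescence read.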
HT1080 IDH1KD tx: kills HT-1080 cells with IDH1 knockdown | HT-1080 IDH1 knockdown viability, ATP luminescence, 48 h | Potency, µM (top dose mostly 46.1 µM), most hits filed as cytotoxic | 2% of 360,000 active | AID 686971
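CellTiter-Glo luminescence after 48 h compound exposure at 37 degrees C of IDH1-knockdown HT-1080 cells in 5% FBS RPMI. %Activity scaled between DMSO wells and cell-free media wells, with curves fitted and assigned curve classes.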
KB-3-1 cytotox: KB-3-1 parental cell cytotoxicity; 1.4% of 400,000 active; Potency, µM (top dose mostly 46.1 µM), hits mostly cytotoxic; KB-3-1 viability, CellTiter-Glo ATP luminescence, 72 h; note: nearly all actives have a fitted effect of over 60% in size
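72 h, 37 °C compound treatment of KB-3-1 parental cells; CellTiter-Glo added, 10 min, luminescence read. Data corrected against DMSO-only plates and normalized before curve fitting.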
DT40 TDP1 CPT: DT40-hTDP1 cell growth loss with CPT. chicken DT40 Tdp1-/-;hTDP1 cells + 20 nM CPT, ATP luminescence, 48 h. Potency, µM (highest dose often 46.2 µM), most hits filed as inhibitors. 12% of 420,000 active. AID 686979; note: nearly all actives have a fitted effect of over 55% in size
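Chicken DT40 Tdp1-/- cells stably complemented with human TDP1 were seeded at 400 cells/well in medium containing 20 nM camptothecin, exposed to pin-transferred compounds, and grown at 37 °C for at least 48 hr. Viability was read as ATP luminescence.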
A number is an active result; n = inactive; u = inconclusive; x = no result shown; [ ] = remark or other dose. Calls come from the whole dose curve; as a rule, active = well fitted curve in the direction sought with a large enough effect; inconclusive = small, poorly fitted or top-dose-only effect, or another doubt; inactive = no such curve, though single readings can be large; an effect the other way counts as inactive or inconclusive.

SMILES	HT1080-NT tox	KB-V1 MDR tox	DT40 TDP1 no CPT	HT1080 IDH1KD tx	KB-3-1 cytotox	DT40 TDP1 CPT
Cc1ccc2onc(CC(=O)O)c2c1	n	n	n	n	n	n
CC(=O)Nc1ccc(Oc2ccc([N+](=O)[O-])cc2Cl)cc1	n	n	u	n	n	10µM
O=C1NC[C@H](CCCCN2C[C@H](Cc3ccc(O)cc3)N(CCc3ccc(O)cc3)C(=O)C2=O)N(Cc2ccccc2)C1=O	n	n	n	n	n	n
Cc1ccc(S(=O)(=O)N2CCCC(C(=O)NCCc3ccc(S(N)(=O)=O)cc3)C2)cc1 (stereo unspecified)	n	u	u	n	n	u
CC1=CC(C)(C)Nc2ccc(OC(=O)CN3C(=O)CCC3=O)cc21	u	u	2.82µM	2.51µM	n	2.91µM
CCn1c(SCC(=O)N(C)C)nc2cc(S(=O)(=O)N3CCOCC3)ccc21	n	n	n	n	n	n
COC(=O)[C@@H](NCc1cccc(CN[C@H](C(=O)OC)c2ccccc2)c1)c1ccccc1	n	u	n	n	n	n
CSc1nc(N)nc2c1ncn2CC(=O)NCc1ccccc1	n	n	u	n	n	u
C=C(C)CNC(=S)N/N=C(\C)c1ccc(Cl)s1	n	u	16.4µM	n	n	u
CCN(CC)CC(=O)Nc1ccc2c(c1)Nc1ccccc1CC2	11µM	u	16µM	u	u	u
COCCN1C(=O)c2[nH]nc(-c3ccccc3O)c2C1c1ccc(OCc2ccccc2)c(OC)c1 (stereo unspecified)	x	x	8.2µM	x	x	u
CC1CCC(NS(=O)(=O)c2ccc(N3CCCC3=O)cc2)CC1 (stereo unspecified)	n	n	u	n	u	u
CCOC(=O)c1ccc(NS(=O)(=O)c2ccc3c(c2)oc(=O)n3C)cc1	n	n	u	n	n	3.7µM
O=S(=O)(c1ccc(NC(=S)N2CCOCC2)cc1)N1CCCCC1	n	n	14.6µM	n	n	n
Cc1ccc(C(=O)c2cn(Cc3ccccc3F)c3cc4c(cc3c2=O)OCO4)cc1	x	n	21µM	x	n	u
O=C(Cc1ccccc1)Nc1ccc(NC(=S)NC(=O)c2ccccc2)cc1	n	x	u	n	x	n
Cc1ccc(C)c(NC(=O)C2CCCN(c3cnccn3)C2)c1 (stereo unspecified)	n	n	n	n	n	n
CCCNS(=O)(=O)c1cccc(C(=O)OCc2cc(=O)oc3cc(OC)ccc23)c1	u	n	1µM	u	n	1µM
CC1CCN(S(=O)(=O)N2CCC(C(=O)NCc3ccccc3Cl)CC2)CC1	x	x	13µM	x	x	u
CCOC(=O)c1c(C)[nH]c(C)c1C(=O)COC(=O)c1nn(CC)c(=O)c2ccccc12	n	u	n	n	n	n
Cn1c(CC(=O)NNC(=O)c2ccc(F)cc2Cl)nc2ccccc21	n	n	u	n	n	16.4µM
N#CCCN(NC(=O)OCc1ccccc1)C(=O)OCc1ccccc1	u	n	n	n	n	n
Cn1c(=O)c2c(-c3ccc(Br)cc3)n(CCc3ccccc3)cc2n(C)c1=O	x	n	u	x	n	15µM
COc1ccc(C(=O)CSC2=C(C#N)C3(CCCCC3)C(C#N)=C(N)N2)cc1	n	n	15.8µM	u	n	u
COc1ccc2c(c1)c(/C=N/Nc1nc3ccccc3[nH]1)c(C)n2C	u	n	u	u	n	20.6µM
SMILES	HT1080-NT tox	KB-V1 MDR tox	DT40 TDP1 no CPT	HT1080 IDH1KD tx	KB-3-1 cytotox	DT40 TDP1 CPT
O=C1CCCc2oc3ccc(O)cc3c21	n	n	n	n	n	n
C#CC[N+]1(CC#Cc2cccc(C)c2)CCCCC1	n	n	2.3µM	u	u	2.6µM
Cc1ccc(NC(=O)N2CCN(c3ccc(Cl)c(Cl)c3)CC2)cc1	x	x	3.3µM	x	x	u
CCCCn1c(N)c(N(CCOC)C(=O)COC(=O)C(C)(C)Oc2ccc(Cl)cc2)c(=O)[nH]c1=O	n	n	n	n	n	n
N#CC1=C2SCC(O)(c3ccccc3)N2C(=O)CC1c1cccs1 (stereo unspecified)	0.63µM	0.58µM	1µM	0.35µM	0.73µM	1.2µM
Cc1cc(C)n(CCOc2ccc(Br)cc2)n1	n	n	n	n	n	n
CC(=O)N(Cc1ccc(Br)cc1)c1cccc(C)c1C	u	n	u	u	n	n
CCCN1C(=O)c2[nH]nc(-c3cccc(OC)c3)c2C1c1ccccn1 (stereo unspecified)	x	x	21µM	x	x	u
CCCNC(=O)CNC(=S)N(Cc1cc(OC)c(OC)c(OC)c1)C1CCCC1	n	16.4µM	n	n	n	n
COc1cc2c(cc1OC)CC(C(=O)NCc1ccccc1)NC2 (stereo unspecified)	n	n	n	n	n	n
Oc1ccc(/C=N/n2c3ccccc3c3ccccc32)cc1	u	n	16.4µM	23.1µM	n	u
COc1ccc(S(=O)(=O)Nc2cccc(N(C)S(C)(=O)=O)c2)cc1C	n	15µM	21µM	n	u	26µM
O=C(CN1C(=O)S/C(=C/C=C/c2ccccc2)C1=O)Nc1ccc(C(=O)O)cc1	n	n	n	n	n	n
CCOc1ccc(C[C@H]2NC(=O)CCSSC[C@@H](C(=O)N3CCC[C@H]3C(=O)N[C@@H](CCCN)C(=O)NCC(N)=O)NC(=O)[C@H](CC(N)=O)NC(=O)[C@H]([C@@H](C)O)NC(=O)[C@H]([C@@H](C)CC)NC2=O)cc1	x	x	n	x	x	n
Cc1ccc(NC(=O)N2CCCC2C(=O)NCc2ccc(Cl)cc2)cc1 (stereo unspecified)	n	u	n	n	n	n
COCCn1c(C)cc(/C=C2/SC(=O)N(C(C)C(=O)OC)C2=O)c1C (stereo unspecified)	n	n	26µM	n	n	u
COC(=O)c1ccccc1NC(=O)CSc1nnc2cc(C)c3cc(C)cc(C)c3n12	x	n	u	x	n	u
CCOC(=O)N1CCN(C(=O)c2cc(-c3ccc(OCC)cc3)nc3ccccc23)CC1	5.01µM	2.31µM	3.66µM	5.01µM	4.61µM	4.61µM
CN1C(=O)C(O)(CC(=O)/C=C/c2ccco2)c2ccccc21 (stereo unspecified)	n	n	n	n	u	n

From PubChem
